In PubChem BioAssay (NCATS):
Results filed as inconclusive are left out. Entries that show only a call come without a potency. Calls of active or inactive are those of the source. Calls come from the whole dose curve; as a rule, active = well fitted inhibition curve with a large enough effect; inconclusive = small, poorly fitted or top-dose-only effect; inactive = no such curve, though single readings can be large or run the other way.

Molecular target: Rap guanine nucleotide exchange factor 3 (Homo sapiens) (UniProt O95398)
Sequence (O95398 whole entry, looked up): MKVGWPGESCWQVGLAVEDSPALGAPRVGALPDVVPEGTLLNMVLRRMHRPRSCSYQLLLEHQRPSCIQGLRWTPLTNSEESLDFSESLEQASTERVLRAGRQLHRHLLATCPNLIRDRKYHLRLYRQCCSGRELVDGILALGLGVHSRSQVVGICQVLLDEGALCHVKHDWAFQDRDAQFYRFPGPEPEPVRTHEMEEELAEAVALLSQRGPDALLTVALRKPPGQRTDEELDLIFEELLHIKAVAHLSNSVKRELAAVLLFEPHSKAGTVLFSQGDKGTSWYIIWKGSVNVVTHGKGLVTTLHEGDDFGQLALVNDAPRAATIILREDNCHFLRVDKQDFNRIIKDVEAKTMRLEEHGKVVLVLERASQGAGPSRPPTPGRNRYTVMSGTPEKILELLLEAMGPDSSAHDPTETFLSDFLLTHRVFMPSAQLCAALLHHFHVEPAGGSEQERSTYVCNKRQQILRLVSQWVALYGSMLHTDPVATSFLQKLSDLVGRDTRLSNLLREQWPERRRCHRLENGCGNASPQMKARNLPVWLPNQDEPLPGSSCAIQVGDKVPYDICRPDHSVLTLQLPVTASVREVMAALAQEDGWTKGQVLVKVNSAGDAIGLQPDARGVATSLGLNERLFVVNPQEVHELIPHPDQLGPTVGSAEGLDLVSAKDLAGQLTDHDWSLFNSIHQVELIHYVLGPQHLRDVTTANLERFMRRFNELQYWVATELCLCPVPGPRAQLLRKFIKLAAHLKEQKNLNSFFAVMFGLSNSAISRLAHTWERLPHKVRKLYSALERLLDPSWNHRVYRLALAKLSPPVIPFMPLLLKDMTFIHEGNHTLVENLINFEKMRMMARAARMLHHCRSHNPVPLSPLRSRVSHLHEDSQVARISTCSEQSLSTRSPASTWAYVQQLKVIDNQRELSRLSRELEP
Experiment: Counterscreen qHTS for antagonist of cAMP-regulated guanine nucleotide exchange factor 3 (EPAC1) (AID 1645888);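 note: fluorescence loss as bound BODIPY-GDP is released from Rap1B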
Settings: Rap1B-BODIPY-GDP nucleotide exchange, fluorescence; series mostly up to 154 µM
Outline: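 Rap1B-BODIPY-GDP 250 nM + GDP 50 uM; cpds 7-pt, final 9.74 nM–152 uM (activator mode) or from 7.32 nM upwards (inhibitor mode); RT; FI 480/540 nm at 5 and 30 min, then ± cAMP, reread.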

Compound | Potency
COc1ccc(Cl)cc1C1CC(=O)Nc2cc3c(cc21)OCCO3 (stereo unspecified) | inactive
COc1ccc(C(=O)NCCn2cc(SCc3cccc(F)c3)c3ccccc32)cc1OC | inactive
Cc1ccccc1C1(O)c2ccccc2-c2ccccc21 | inactive
Cc1ccccc1OCC(=O)Nc1ccc(C(=O)OCc2cc(=O)n3c(C)csc3n2)cc1 | inactive
COc1ccc(CNc2ncnc3onc(-c4ccc(F)cc4)c23)cc1 | inactive
CCn1c(SCC(=O)c2ccc(O)c(O)c2)nnc1-c1ccccc1OC | inactive
O=C(Nc1ccc(-c2cn3ccccc3n2)cc1)c1cccs1 | inactive
COc1cccc2cc(/C(=N/O)c3ccccc3)oc12 | inactive
N#C/C(=C\c1ccc(-c2ccccc2C(=O)O)o1)c1nc2ccccc2[nH]1 | inactive
O=C(Cn1c(=O)c2ccccc2n(CC(=O)Nc2ccc(Cl)cc2)c1=O)NCCc1ccccc1 | inactive
Cc1ccc(C)c(Oc2nc3c(c(=O)n(C)c(=O)n3C)n2Cc2ccccc2)c1 | inactive
O=C(CSc1nc2ccccc2o1)N/N=C/c1ccc(O)c(O)c1 | inactive
COc1ccc2c(c1)Cc1sc(NC(=O)c3ccccc3Br)nc1-2 | inactive
Cc1ccc2c(c1)-c1c(cnn1CC(=O)N1CCN(c3cccc(C(F)(F)F)c3)CC1)CO2 | inactive
CCOC(=O)Nc1cc2c(c(N)n1)N=C(c1ccccc1)CN2 | inactive
O=C(Nc1cccc(S(=O)(=O)NCc2ccco2)c1)c1cc(-c2ccccc2)nc2ccccc12 | inactive

Compound | Potency
CC(=O)Nc1ccc(Nc2nnc(-c3ccc(O)cc3)c3ccccc23)cc1 | inactive
COc1ccc(-c2ccc(C(=O)NC(C)C)c3occc23)c(C)c1 | inactive
Cc1nn(-c2ccccc2)c2nc(N)c(C#N)c(-c3ccc(O)c(O)c3)c12 | inactive
N/C(CSc1nc(-c2ccccc2)c(-c2ccccc2)o1)=N\O | inactive
CCOc1ccccc1C(=O)N1CCc2cc(OC)c(OC)cc2C1COc1ccc(OC)cc1 (stereo unspecified) | inactive
Cc1csc2nc(-c3cccc(NC(=O)c4cccc(F)c4)c3)cn12 | inactive
Cc1cc(C)c2c(CN3CCCC3)cc(=O)oc2c1 | inactive
O=C(c1ccccc1Cc1ccccc1)N1CCN(S(=O)(=O)c2ccccc2Br)CC1 | inactive
Cc1nc2ccccc2c2oc(C(=O)Nc3ccc4c(c3)OCCO4)cc12 | inactive
O=[N+]([O-])c1cccc(S(=O)(=O)Nc2cccc(-c3ccc(N4CCCC4)nn3)c2)c1 | inactive
Clc1ccc(OCCn2c(-c3ccco3)nc3ccccc32)cc1 | inactive
O=c1[nH]c(Nc2ccc(F)cc2)cc2ccccc12 | inactive
CCc1ccc(CNC(=O)Cn2nc(C)n3c(cc4cc(C)ccc43)c2=O)cc1 | inactive
O=C(Nc1ccccc1N1CCCCC1)C1=COCCO1 | inactive
COc1ccccc1CN(C)C(=O)C(c1ccccc1)c1ccccc1 | inactive
